From PubChem
EP2 antag = inhibitors of human EP2 prostaglandin E2 receptor; 0.52% of 260,000 active; AID 1422; C6 glioma cells expressing human EP2, cAMP TR-FRET; cells stimulated with saturating PGE2; inhibition, % at 25 µM; P43116;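 active means percent inhibition above 40 after rounding to a whole number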;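 further: rat C6 glioma host cells with rolipram phosphodiesterase inhibitor present; the protocol text gives 20 µM as final concentration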
CHT PAM = allosterically activates the human high affinity choline transporter; AID 488977; Q9GZV3; B-score at 10 µM; CHT-expressing cells, membrane potential dye, choline EC20; hits give high values; LV-AA mutant CHT in HEK293 cells; 0.49% of 310,000 active;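 active means initial fluorescence not abnormally high and integrated response B-score, plate-corrected, over 3 SD above library mean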
Target sequence (Q9GZV3 whole entry, looked up): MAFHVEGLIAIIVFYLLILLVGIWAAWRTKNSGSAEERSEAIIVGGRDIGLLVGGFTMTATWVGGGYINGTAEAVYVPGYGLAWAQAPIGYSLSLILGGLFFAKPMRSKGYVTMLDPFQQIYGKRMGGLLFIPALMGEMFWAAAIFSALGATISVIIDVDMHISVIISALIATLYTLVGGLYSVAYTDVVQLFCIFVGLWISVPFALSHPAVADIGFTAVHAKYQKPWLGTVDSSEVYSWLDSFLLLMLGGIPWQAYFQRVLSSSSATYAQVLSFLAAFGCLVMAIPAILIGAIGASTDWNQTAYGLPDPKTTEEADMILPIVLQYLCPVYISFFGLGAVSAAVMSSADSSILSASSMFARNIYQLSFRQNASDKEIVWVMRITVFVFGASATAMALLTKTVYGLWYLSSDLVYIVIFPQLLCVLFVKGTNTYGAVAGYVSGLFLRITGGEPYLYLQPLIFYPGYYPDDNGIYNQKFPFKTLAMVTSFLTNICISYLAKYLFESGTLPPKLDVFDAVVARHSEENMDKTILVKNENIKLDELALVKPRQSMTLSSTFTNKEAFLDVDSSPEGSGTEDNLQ
EP2 modulator = modulates human prostaglandin E2 receptor EP2 signaling | induction, % at 25 µM | 0.83% of 260,000 active | AID 940 | EP2-expressing cells, cAMP HTRF FRET, PGE2 co-stimulation | P43116;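 active means compounds whose cAMP rise, as percent of the full-agonist control response, exceeds 60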;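 further: rat C6 glioma line stably carrying human EP2 under a CMV promoter; the protocol text gives 20 µM as final concentration; 100% = response of wells given 1 µM PGE2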
CHT inh = human CHT choline transport inhibition; Q9GZV3; CHT-expressing cells, membrane potential dye, choline response; hits give low values; B-score at 10 µM; 0.86% of 310,000 active; AID 488975;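 active means B-score over 3 SD under the library average, and starting fluorescence ratio not unusually high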;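 further: choline stimulus applied at its EC90 after an EC20 pre-addition; B-score computed on integrated fluorescence ratio after choline addition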
* = called active by the depositor; i = inactive; x = not tested or not shown; ! = not active in a repeat. Shown are actives, neighbours in structure and some others; about 2% of the full set was active somewhere.

SMILES	EP2 antag	CHT PAM	EP2 modulator	CHT inh
COc1cc(NS(=O)(=O)c2ccc(NC(=S)NC(=O)c3sc4cc(F)ccc4c3Cl)cc2)nc(OC)n1	95*	i	-3	i
Cn1ccnc1C1(O)CCN(C(=O)c2ccc(F)cc2F)CC1	x	x	22	x
Cn1c(N)nc2c(nc(OCc3ccccc3)n2[C@H]2O[C@H](CO)[C@@H](O)[C@@H]2O)c1=O	57*	x	25	x
CC(C)OC(=O)c1c(-c2ccc(C(C)C)cc2)csc1NC(=O)C1CCCO1 (stereo unspecified)	13	i	63*	i
N#Cc1c(Cl)nc(SCc2ccccc2)nc1-c1ccccc1	61*	i	16	i
Cc1nnc(SCC(=O)Nc2cc(C(F)(F)F)ccc2N2CCOCC2)o1	7	i	0	i
COc1ccc(C2C3=C(CCCC3=O)N(C)C3=C2C(=O)CCC3)cc1	2	x	12	x
N#Cc1ccccc1OCCCN1CCC(Cc2ccccc2)CC1	x	i	x	-9*
CCn1nc(C)c(Br)c1C(=O)Sc1ccccc1Cl	10	i	68*	i
CCC(=O)N(CCCO)Cc1cc2cc(CC)ccc2[nH]c1=O	12	x	-12	x
COc1ccc(N(C(=O)CNS(=O)(=O)c2ccccc2)C(C(=O)NCc2ccco2)C(C)C)cc1 (stereo unspecified)	10	i	23	i
COC(=O)c1ccc2c(c1)C(C)(C)C(/C=C/c1ccc(O)cc1)=[N+]2C	7	6.5*	-15	i
Cc1cc2cc3c(cc2nc1SCC(=O)OC(C)C)OCCO3	10	i	34	i
C[C@@]12C[C@H](O)[C@@H]3[C@H](CCC4=CC(=O)CC[C@]43C)[C@H]1CC[C@H]2c1csc(N)n1	66*	x	-24	x
COc1ccccc1OCc1nnc(SCC(=O)Nc2cccc(C)c2)n1C	7	x	-17	x
O=C(CSc1nc2ccccc2c(=O)n1-c1ccccc1)N/N=C/C=C/c1ccccc1[N+](=O)[O-]	6	i	-23	i
COC(=O)/C=C1/C(=O)N(C(C)=O)c2ccccc21	71*	x	-51	x
Cc1c(C(=O)N2CCOCC2)sc(NC(=O)COc2ccccc2)c1C#N	2	x	5	x
c1nc2sc3c(c2c2nnnn12)CCCC3	10	i	18	i
Cn1c(-c2ccc(N)cc2)n[nH]c1=S	5	x	-14	x
COCCNc1cc(C)nc2cc(-c3ccc(C)cc3)nn12	9	i	62*	i
COC(=O)C1CCN(CC(=O)Nc2cc(Cl)ccc2OC)CC1	0	i	-29	-9.7*
COc1ccc2cc(CN(C3CCCC3)C(c3nnnn3Cc3ccco3)C(C)C)c(=O)[nH]c2c1 (stereo unspecified)	3	x	15	x
COC(=O)c1ccc(NC(=O)CSc2nc(N)cc(N)n2)cc1	9	x	-11	x
COc1ccc(NC(=O)c2cc3sccc3n2C)c(OC)c1	9	x	-30	x
SMILES	EP2 antag	CHT PAM	EP2 modulator	CHT inh
O=C(Cn1ncn2c(cc3ccsc32)c1=O)NCc1cccs1	x	x	-8	x
Cc1ccc(S(=O)(=O)OC2CCN(C)CC2)cc1	56*	x	-1	x
OC(c1ccccc1)(c1ccc(F)cc1)C(c1ccccc1)N1CCOCC1 (stereo unspecified)	6	i	61*	i
O=C(COc1ccccc1Cl)Nc1ccc2c(c1)OCCO2	18	i	64*	i
C[C@]12CCC(=O)C=C1CCC1C2[C@@H](O)C[C@@]2(C)C1CC[C@]2(O)C(=O)CO (stereo partly specified)	10	x	15	x
CC1(C)CC(N(Cc2cccs2)C(=O)c2ccc(F)cc2)CC(C)(C)N1	5	x	-23	x
CC1(C)C(=O)Nc2ccccc2N1C(=O)CSc1ncccn1	6	i	-2	i
CCOC(=O)c1c(NC(=O)CSc2nnc(C)s2)sc2c1CCN(C)C2	11	7.6*	12	i
CCc1nnc(NC(=O)CSc2nnc(-c3ccccc3OC)n2-c2ccc(C)cc2)s1	15	i	-1	i
Cc1ccc(C(=O)O/N=C(\N)c2cccc([N+](=O)[O-])c2)cc1	4	i	21	i
O=C(CSc1nnc(-c2cccnc2)n1Cc1ccco1)Nc1ccc2c(c1)OCCO2	8	x	-2	x
O=C(NN1C(=O)/C(=C/c2ccc(O)cc2)SC1=S)c1cccc(O)c1	x	i	x	-9.4*
COc1ccc(CC2CCOC2=O)cc1 (stereo unspecified)	13	i	-5	i
CC(=O)[C@@H]1[C@@H](C)N(Cc2ccccc2)C(=O)N[C@H]1c1cccc(C(F)(F)F)c1	8	i	-8	i
COC(=O)C1=CC(C(=O)c2cccs2)=NN(c2ccc(OC)cc2)C1C(=O)OC (stereo unspecified)	10	i	63*	i
COc1ccc(N(CC(=O)N2CCN(c3ccccc3OC)CC2)S(C)(=O)=O)cc1	5	x	-33	x
C=CCn1c2cc(C)sc2c2cnn(Cc3ccccc3F)c(=O)c21	x	x	63*	x
CC(Oc1ccc2c(c1)oc(=O)c1ccccc12)C(=O)O (stereo unspecified)	17	x	25	x
Cc1c2cc[n+](CCN3CCCCC3)cc2c(C)c2c1[nH]c1ccc(O)cc12	51*	x	14	x
O=C1CN2CCN(CC2)CC(=O)Nc2ccc(cc2)S(=O)(=O)c2ccc(cc2)NC(=O)CN2CCN(CC2)CC(=O)Nc2ccc(cc2)S(=O)(=O)c2ccc(cc2)N1	51*	x	13	x
COC(=O)[C@@H](NC(=O)O[C@@H]1C(=O)c2ccc(OC)cc2O[C@H]1c1cccc(C(F)(F)F)c1)C(C)C	x	i	62*	i
CCCOC(=O)Cn1cnc2scc(-c3ccc(OCC)cc3)c2c1=O	9	x	-6	x
COc1ccc(C(=O)NC(=S)Nc2ccc(S(=O)(=O)Nc3nc(C)cc(C)n3)cc2)cc1	70*	x	-98	x
Cc1cccc(N(CC(=O)NC2CCCC2)C(=O)c2snc(C(=O)NC3CCCCC3)c2N)c1	20	x	-1	x
O=C1[C@@H]2[C@H](C(=O)N1CN1CCOCC1)[C@H]1[C@@H]3C=C[C@@H]([C@@H]4C(=O)N(CN5CCOCC5)C(=O)[C@@H]34)[C@@H]21	38	x	-11	x
SMILES	EP2 antag	CHT PAM	EP2 modulator	CHT inh
CCN(CC)CCN(C(=O)C1=COCCO1)c1nc2cc(C)cc(C)c2s1	x	i	x	-6*
CC(C)NS(=O)(=O)c1ccc(NCCCn2ccnc2)c([N+](=O)[O-])c1	x	i	x	i
O=S(=O)(O)c1cc(O)c2c(O)c(N=Nc3cccc4ccccc34)c(S(=O)(=O)O)cc2c1	57*	x	-14	x
CCN1CCCC1CNC(=O)Cn1ncc2c3oc(C)cc3n(CC)c2c1=O (stereo unspecified)	x	x	-32	x
COCCCNC(=O)c1c(NC(=O)c2ccc(C)cc2)sc2c1CCCC2	12	x	33	x
O=C(N=c1ccn(-c2nc3ccccc3nc2NS(=O)(=O)c2ccc(Cl)cc2)cc1)c1cccs1	48*	i	21	i
COc1ccc(Cn2cnc3c(NS(C)(=O)=O)c(C)c(C)cc32)cc1	6	i	7	i
O=C(OCC(=O)N1N=C(c2ccc(Cl)cc2)CC1c1ccco1)c1ccccc1O (stereo unspecified)	6	i	43	i
CS(=O)(=O)c1ccccc1C(=O)Nc1nc2ccccc2[nH]1	108*	i	-2	i
CCC(C)(C)n1nnnc1C(c1cc(OC)ccc1OC)N1CCN(Cc2ccncc2)CC1 (stereo unspecified)	12	x	-36	x
CC(=O)O[C@H]1C[C@@H]2CC[C@@H]3[C@H](CC[C@@]4(C)[C@H]3C[C@H]([N+]3(C)CCCCC3)[C@@H]4OC(C)=O)[C@@]2(C)C[C@@H]1N1CCCCC1	8	6.5*	x	i
